Laboratory results taken from ChEMBL document CHEMBL2218924, “A broad activity screen in support of a chemogenomic map for kinase signalling research and drug discovery” (Biochem J, 2013).

Legend:
[1] = target: Serine/threonine-protein kinase WNK2 (Homo sapiens) (UniProt Q9Y3S1); conditions: at 10 µM
[2] = target: Serine/threonine-protein kinase WNK3 (Homo sapiens) (UniProt Q9BYP7); conditions: at 1 µM
[3] = target: Serine/threonine-protein kinase WNK3 (Homo sapiens) (UniProt Q9BYP7); conditions: at 10 µM
[4] = target: Tyrosine-protein kinase Yes (Homo sapiens) (UniProt P07947); conditions: at 1 µM
[5] = target: Tyrosine-protein kinase Yes (Homo sapiens) (UniProt P07947); conditions: at 10 µM
[6] = target: T1, Tyrosine-protein kinase ZAP-70 (Homo sapiens) (UniProt P43403); conditions: at 1 µM
T1 sequence (whole entry): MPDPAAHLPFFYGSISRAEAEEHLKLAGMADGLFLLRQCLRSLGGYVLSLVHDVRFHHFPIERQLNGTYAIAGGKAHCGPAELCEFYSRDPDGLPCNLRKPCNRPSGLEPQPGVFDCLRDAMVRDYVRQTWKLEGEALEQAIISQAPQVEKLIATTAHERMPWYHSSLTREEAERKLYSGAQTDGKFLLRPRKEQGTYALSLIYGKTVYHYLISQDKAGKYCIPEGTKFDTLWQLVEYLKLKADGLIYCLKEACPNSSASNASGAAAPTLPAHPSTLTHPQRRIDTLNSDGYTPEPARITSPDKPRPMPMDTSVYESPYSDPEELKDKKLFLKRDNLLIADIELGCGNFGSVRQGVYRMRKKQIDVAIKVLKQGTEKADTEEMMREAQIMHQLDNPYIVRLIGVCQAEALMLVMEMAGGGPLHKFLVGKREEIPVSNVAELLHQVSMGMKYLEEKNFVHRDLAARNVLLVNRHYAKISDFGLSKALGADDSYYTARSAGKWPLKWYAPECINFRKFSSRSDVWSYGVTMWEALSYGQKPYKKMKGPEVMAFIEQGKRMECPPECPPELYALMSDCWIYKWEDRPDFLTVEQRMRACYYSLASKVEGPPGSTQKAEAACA

[7] = target: Death-associated protein kinase 3 (Homo sapiens) (UniProt O43293); conditions: at 1 µM
[8] = target: Death-associated protein kinase 3 (Homo sapiens) (UniProt O43293); conditions: at 10 µM
[9] = target: RAF proto-oncogene serine/threonine-protein kinase (Homo sapiens) (UniProt P04049); conditions: at 1 µM
[10] = target: RAF proto-oncogene serine/threonine-protein kinase (Homo sapiens) (UniProt P04049); conditions: at 10 µM

RAF proto-oncogene serine/threonine-protein kinase (Homo sapiens), sequence (P04049 whole entry): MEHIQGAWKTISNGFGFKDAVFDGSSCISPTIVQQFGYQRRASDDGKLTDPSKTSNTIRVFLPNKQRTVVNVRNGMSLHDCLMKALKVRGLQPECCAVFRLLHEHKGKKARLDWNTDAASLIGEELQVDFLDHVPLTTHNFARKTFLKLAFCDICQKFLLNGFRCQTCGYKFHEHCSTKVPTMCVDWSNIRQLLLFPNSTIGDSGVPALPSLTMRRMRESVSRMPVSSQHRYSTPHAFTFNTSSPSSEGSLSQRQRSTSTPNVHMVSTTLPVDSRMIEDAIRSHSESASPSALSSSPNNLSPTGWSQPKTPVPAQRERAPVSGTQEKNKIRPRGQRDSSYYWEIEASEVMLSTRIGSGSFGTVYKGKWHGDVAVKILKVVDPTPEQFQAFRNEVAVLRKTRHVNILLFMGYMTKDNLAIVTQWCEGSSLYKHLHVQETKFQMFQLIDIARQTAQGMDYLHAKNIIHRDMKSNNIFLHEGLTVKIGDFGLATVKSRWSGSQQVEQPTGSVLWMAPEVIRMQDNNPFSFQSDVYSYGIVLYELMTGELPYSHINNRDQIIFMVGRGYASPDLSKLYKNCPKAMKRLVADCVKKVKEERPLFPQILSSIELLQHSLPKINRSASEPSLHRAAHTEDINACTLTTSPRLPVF
Serine/threonine-protein kinase WNK3 (Homo sapiens), sequence (Q9BYP7 whole entry): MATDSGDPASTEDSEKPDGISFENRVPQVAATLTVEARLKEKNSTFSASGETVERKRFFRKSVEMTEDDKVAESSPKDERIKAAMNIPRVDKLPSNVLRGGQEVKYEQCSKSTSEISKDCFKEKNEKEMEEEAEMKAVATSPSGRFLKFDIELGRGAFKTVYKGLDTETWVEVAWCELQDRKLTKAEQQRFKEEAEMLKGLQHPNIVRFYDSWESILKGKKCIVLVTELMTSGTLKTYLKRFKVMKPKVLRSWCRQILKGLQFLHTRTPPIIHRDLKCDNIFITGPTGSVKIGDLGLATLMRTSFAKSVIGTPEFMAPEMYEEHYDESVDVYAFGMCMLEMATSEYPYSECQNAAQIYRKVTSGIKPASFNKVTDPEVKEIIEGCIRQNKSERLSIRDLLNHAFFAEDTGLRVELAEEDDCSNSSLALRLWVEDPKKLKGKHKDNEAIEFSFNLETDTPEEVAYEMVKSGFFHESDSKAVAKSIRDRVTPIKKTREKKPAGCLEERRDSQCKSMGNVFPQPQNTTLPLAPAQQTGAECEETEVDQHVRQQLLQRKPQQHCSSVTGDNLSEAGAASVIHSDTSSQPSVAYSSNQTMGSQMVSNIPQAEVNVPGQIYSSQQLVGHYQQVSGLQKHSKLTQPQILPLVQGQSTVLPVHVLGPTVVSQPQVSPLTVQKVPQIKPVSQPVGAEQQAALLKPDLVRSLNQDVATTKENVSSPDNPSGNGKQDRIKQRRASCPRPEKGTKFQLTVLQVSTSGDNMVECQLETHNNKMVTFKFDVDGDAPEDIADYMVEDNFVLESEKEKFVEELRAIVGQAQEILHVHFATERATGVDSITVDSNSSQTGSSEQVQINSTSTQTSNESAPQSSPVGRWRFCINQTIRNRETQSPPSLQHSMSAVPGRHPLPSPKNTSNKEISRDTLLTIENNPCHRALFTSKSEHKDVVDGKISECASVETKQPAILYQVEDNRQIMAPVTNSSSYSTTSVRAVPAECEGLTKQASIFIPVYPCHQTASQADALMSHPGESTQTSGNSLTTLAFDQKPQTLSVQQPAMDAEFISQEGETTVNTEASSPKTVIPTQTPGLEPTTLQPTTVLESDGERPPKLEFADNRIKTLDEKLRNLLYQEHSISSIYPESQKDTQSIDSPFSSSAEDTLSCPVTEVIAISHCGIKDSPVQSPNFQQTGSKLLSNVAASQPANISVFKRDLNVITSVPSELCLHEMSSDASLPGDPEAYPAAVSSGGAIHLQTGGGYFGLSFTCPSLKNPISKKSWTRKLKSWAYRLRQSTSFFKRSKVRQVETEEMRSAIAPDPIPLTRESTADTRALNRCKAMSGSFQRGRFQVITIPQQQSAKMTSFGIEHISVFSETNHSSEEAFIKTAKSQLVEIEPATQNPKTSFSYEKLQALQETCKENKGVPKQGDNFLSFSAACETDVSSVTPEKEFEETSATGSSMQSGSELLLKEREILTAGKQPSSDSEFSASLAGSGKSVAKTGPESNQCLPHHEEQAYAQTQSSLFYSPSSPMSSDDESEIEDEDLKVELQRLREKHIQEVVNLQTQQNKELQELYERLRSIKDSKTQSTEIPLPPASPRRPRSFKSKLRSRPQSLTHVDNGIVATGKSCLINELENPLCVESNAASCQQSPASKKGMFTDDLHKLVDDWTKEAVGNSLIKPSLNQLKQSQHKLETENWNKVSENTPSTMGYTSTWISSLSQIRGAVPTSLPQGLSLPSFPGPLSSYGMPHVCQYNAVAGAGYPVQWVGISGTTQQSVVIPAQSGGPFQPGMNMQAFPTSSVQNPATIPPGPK
Tyrosine-protein kinase Yes (Homo sapiens), sequence (P07947 2-543 limits assumed): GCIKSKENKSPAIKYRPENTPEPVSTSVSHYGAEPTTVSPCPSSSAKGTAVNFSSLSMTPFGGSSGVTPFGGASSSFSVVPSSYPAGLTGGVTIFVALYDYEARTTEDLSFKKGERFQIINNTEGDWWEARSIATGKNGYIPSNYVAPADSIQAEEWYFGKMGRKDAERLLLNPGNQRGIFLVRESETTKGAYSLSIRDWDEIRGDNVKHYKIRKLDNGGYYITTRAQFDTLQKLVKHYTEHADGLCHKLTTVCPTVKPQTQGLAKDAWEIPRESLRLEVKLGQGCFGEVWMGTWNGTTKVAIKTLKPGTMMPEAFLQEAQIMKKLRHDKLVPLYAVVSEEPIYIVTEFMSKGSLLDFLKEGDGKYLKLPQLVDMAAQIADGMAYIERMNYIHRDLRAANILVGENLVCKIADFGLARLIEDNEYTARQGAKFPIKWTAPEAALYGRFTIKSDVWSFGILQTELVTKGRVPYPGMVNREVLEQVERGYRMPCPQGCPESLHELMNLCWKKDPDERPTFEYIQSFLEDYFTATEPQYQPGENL
Death-associated protein kinase 3 (Homo sapiens), sequence (O43293 whole entry, looked up): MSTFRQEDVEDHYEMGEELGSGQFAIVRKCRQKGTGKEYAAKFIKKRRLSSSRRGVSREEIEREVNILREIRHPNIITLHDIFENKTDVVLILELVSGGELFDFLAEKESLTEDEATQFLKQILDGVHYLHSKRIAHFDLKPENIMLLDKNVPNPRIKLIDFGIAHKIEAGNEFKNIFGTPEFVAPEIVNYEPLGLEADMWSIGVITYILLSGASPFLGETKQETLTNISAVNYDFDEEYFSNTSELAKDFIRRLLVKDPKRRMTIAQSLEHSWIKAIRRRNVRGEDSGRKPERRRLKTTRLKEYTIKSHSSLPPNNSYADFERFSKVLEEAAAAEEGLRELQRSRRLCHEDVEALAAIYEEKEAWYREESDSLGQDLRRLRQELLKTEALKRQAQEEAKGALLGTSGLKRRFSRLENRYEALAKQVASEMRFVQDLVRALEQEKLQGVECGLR

Structure (SMILES)	residual activity [1] [%]	residual activity [2]	residual activity [3] [%]	residual activity [4] [%]	residual activity [5] [%]	residual activity [6] [%]	residual activity [7] [%]	residual activity [8] [%]	residual activity [9] [%]	residual activity [10] [%]
O=C1NC(=O)c2c1c1c3ccccc3[nH]c1c1[nH]c3cc(Br)ccc3c21	85	85% (inactive)	82	95	88	95	102	91	82	82
O=C1Nc2cc(Br)ccc2/C1=C1/Nc2ccccc2/C1=N\O	91	93% (inactive)	93	1	4	97	38	18	77	68
CCN(CC)C(=O)c1ccc(Nc2nc(OCC3CCCCC3)c3nc[nH]c3n2)cc1	48	–	–	13	1	–	–	65	62	21
N#Cc1cnc2cnc(NCc3cccnc3)cc2c1Nc1ccc(F)c(Cl)c1	–	97% (inactive)	87	9	5	44	65	48	77	91
Oc1ccc(Nc2nc(-c3ccc(Cl)cc3)cs2)cc1	99	109% (inactive)	91	123	92	115	110	133	84	84
COc1cccc(-c2cc(=O)c3ccccc3o2)c1N	102	82% (inactive)	100	123	106	137	105	101	85	86
c1ccc2c(-c3ccncc3)c[nH]c2c1	75	98% (inactive)	96	–	97	–	110	107	73	81
N#CC(C#N)=C(N)/C(C#N)=C/c1ccc(O)cc1	83	96% (inactive)	75	–	93	128	–	–	92	88
Cn1nc2c3c(cccc31)C(=O)c1ccccc1-2	89	95% (inactive)	67	–	95	92	77	82	80	72
Cc1nc2cc3nc(-c4cccs4)cnc3cc2n1C	94	124% (inactive)	71	106	59	135	97	102	97	95
O=C1c2ccccc2-[n+]2ccc3c([nH]c4ccccc43)c21	92	91% (inactive)	93	113	86	128	73	78	71	73
COc1ccc(CNc2nc(N(CCO)CCO)nc3c2ncn3C(C)C)cc1	86	97% (inactive)	93	100	89	102	99	92	85	69
Cc1cccc(-c2[nH]c(C(C)(C)C)nc2-c2ccc3c(c2)OCO3)n1	84	89% (inactive)	89	103	44	–	–	–	82	71
Cn1cnc2cc3c(Nc4cccc(Br)c4)ncnc3cc21	85	93% (inactive)	90	31	14	87	89	101	85	90
N#CCCc1ccc2c(c1)-c1[nH]c3ccc([N+](=O)[O-])cc3c1CC(=O)N2	–	–	–	9	0	–	–	–	–	–
CC(C)n1cnc2c(NCc3ccccc3)nc(NCCCO)nc21	89	105% (inactive)	92	108	88	114	87	97	85	78
Cc1ccc(S(=O)(=O)/C=C/C#N)cc1	95	98% (inactive)	98	123	103	–	88	93	91	87
COc1cc2ncnc(N3CCN(C(=O)Nc4ccc(Oc5ccccc5)cc4)CC3)c2cc1OC	48	80% (inactive)	58	103	105	102	105	144	78	93
Cc1cc2ncc(-c3ccccc3)nc2cc1C	93	96% (inactive)	92	109	106	96	–	100	97	83

Structure (SMILES)	residual activity [1] [%]	residual activity [2]	residual activity [3] [%]	residual activity [4] [%]	residual activity [5] [%]	residual activity [6] [%]	residual activity [7] [%]	residual activity [8] [%]	residual activity [9] [%]	residual activity [10] [%]
CO[C@H]1C[C@@H]2CC[C@@H](C)[C@@](O)(O2)C(=O)C(=O)N2CCCC[C@H]2C(=O)O[C@H]([C@H](C)C[C@@H]2CC[C@@H](O)[C@H](OC)C2)CC(=O)[C@H](C)/C=C(\C)[C@@H](O)[C@@H](OC)C(=O)[C@H](C)C[C@H](C)/C=C/C=C/C=C/1C	94	107% (inactive)	111	103	–	104	116	141	73	108
c1ccc(-c2n[nH]c3c2oc2ccccc23)cc1	74	–	–	99	67	–	94	100	74	85
COc1cc2ncnc(Nc3ccc(NC(=O)c4ccccc4)cc3)c2cc1OC	25	59% (inactive)	23	96	30	–	97	84	86	93
CC(=O)c1ccc(N2CCOCC2)cc1O	94	104% (inactive)	104	–	–	84	106	97	83	97
COc1cc2ncc(-c3ccccc3)nc2cc1OC	94	126% (inactive)	95	–	–	–	96	100	99	86
Nc1nc(Nc2ccc(S(N)(=O)=O)cc2)nn1C(=S)Nc1c(F)cccc1F	–	77% (inactive)	64	3	2	124	90	78	82	26
Cc1cncc2cccc(S(=O)(=O)N3CCCN(C(=O)CN)C[C@H]3C)c12	–	–	92	–	49	–	–	–	79	95
CO[C@H]1[C@@H](OC)C[C@H](C)[C@@H](OC)C2=CC(=O)C=C(NC(=O)/C(C)=C/C=C/[C@H](OC)[C@@H](OC(N)=O)/C(C)=C/[C@@H]1C)C2=O	90	112% (inactive)	106	101	90	98	108	96	93	85
O=[N+]([O-])c1ccc(-c2nc(-c3ccc(F)cc3)c(-c3ccncc3)[nH]2)cc1	95	92% (inactive)	98	103	102	122	92	102	20	13
Cc1cc(Nc2nc(-c3ccccc3)nc3ccccc23)n[nH]1	27	74% (inactive)	31	6	1	114	46	13	–	62
O=C1Nc2ccc(Br)cc2/C1=C\c1cc2c([nH]1)CCCC2	84	118% (inactive)	105	79	63	112	–	–	99	102
c1ccc(-c2n[nH]cc2-c2ccnc3ccccc23)nc1	88	97% (inactive)	91	98	53	–	–	96	81	51
CN(C)CCCn1cc(C2=C(c3c[nH]c4ccccc34)C(=O)NC2=O)c2ccccc21	86	121% (inactive)	–	105	33	133	62	35	113	110
Cc1nc(-c2ccccc2)c(-c2ccncc2)o1	101	104% (inactive)	100	121	99	127	106	94	60	40
CC(=O)O/N=C1\C(=C2\C(=O)Nc3cc(Br)ccc32)Nc2ccccc21	92	101% (inactive)	94	42	4	106	99	71	80	75
Nc1cccc(-c2cc3c(Oc4cccc(O)c4)ncnc3[nH]2)c1	40	93% (inactive)	49	1	-1	–	92	–	36	10
CO[C@@H]1[C@H](N(C)C(=O)c2ccccc2)C[C@H]2O[C@]1(C)n1c3ccccc3c3c4c(c5c6ccccc6n2c5c31)C(=O)NC4	60	91% (inactive)	76	5	4	70	56	59	80	90
CC(C)n1cnc2/c(=N/c3cccc(Cl)c3)nc(NCCO)[nH]c21	52	88% (inactive)	57	27	2	98	103	93	70	31
